# Hit rate of the full screen: of about 360,000 compounds, about 11,000 (3.1%) were called active. Not shown: some 4% with an inconclusive outcome. Calls follow the shape of the dose curve; as a rule, active = well fitted inhibition curve with a large enough effect; inconclusive = small, poorly fitted or top-dose-only effect; inactive = no such curve, though single readings can be large or run the other way. The sample as a whole holds a higher share of actives than the screen did.
# Biological target: Schistosoma mansoni thioredoxin glutathione reductase (TGR) (UniProt Q962Y6)
# Experiment: qHTS Assay for the Inhibitors of Schistosoma Mansoni Peroxiredoxins; also: nearly all actives have a fitted effect of over 60% in size
# Details: purified TGR, DTNB reduction, TNB absorbance 405 nm; series mostly up to 114 µM; activity change, negative = inhibition: at the top concentration
# Text: Schistosomiasis is a major neglected tropical disease that currently affects over 200 million. It is caused by different species of flatworms, such as Schistosoma mansoni. Over the last century, drugs to treat the disease have evolved from potassium antimonyl tartrate, artemisinin, oxamniquine, to praziquantel, with praziquantel remaining the universally-used single drug of choice over the past three decades. However, transmission rates have changed little with praziquantel, and there is evidence for the development of drug resistant parasites. Because there is currently no suitable alternative therapy available, there is an urgent need to identify new targets and drugs for schistosomiasis treatment. Thioredoxin glutathione reductase (TGR), one uniquely positioned S. mansoni enzyme, has been identified as a major component of the worms' distinct and compressed antioxidant "firewall". TGR is a multifunctional enzyme that catalyzes the interconversion between reduced and oxidized forms of both glutathione (GSH) and thioredoxins, thus making it an attractive new antiparasitic target. Recently, a quantitative high-throughput screen of the NIH Molecular Libraries Small Molecule Repository (MLSMR, ~71K at the time of the screen in 2007) was performed using an assay that targeted both TGR and peroxiredoxin2 (Prx2, an H2O2-reducing enzymatic component of the S. mansoni redox "firewall") by following the decrease of NADPH fluorescence. […] Additional mechanistic link between exogenous NO donation and parasitic injury for the oxadiazole-2-oxide class of compounds was also expanded and better defined. Although the screen addressed both TGR and Prx2, the assay required post-screen target deconvolution for further characterization of the actives. In addition, the fluorescence assay was also subject to fluorescence interference from compound library members. We have developed a 1536-well-based kinetic HTS assay to address TGR alone. The assay followed the reduction of 5, 5'-dithiobis (2-nitrobenzoic acid) (DTNB) (Ellman's reagent) by NADPH and measured the increase in absorbance at 412 nm of the reaction product, TNB. […] This assay format can be used to screen the current MLSMR collection (with >300K compounds available) to find novel TGR inhibitors. Furoxan is a good choice to serve as a positive control in the primary HTS assay.
# Three microliters of reagents (100 uM NADPH and 20 nM TGR or 100 uM NADPH as no-enzyme control) were dispensed into 1,536-well black clear-bottomed plates. Compounds (23 nL) were transferred via Kalypsys pin tool equipped with 1536-pin array (10 nL slotted pins, V&P Scientific, San Diego, CA). The plates were then be incubated for 15 min at room temperature, and 1 uL aliquot of 500 uM NADPH were added, immediately followed by a 1 uL aliquot of 15 mM DTNB to start the reaction. The plate was transferred to a ViewLux high-throughput CCD imager (Perkin-Elmer, Wellesley, MA) where kinetic measurements of the TNB absorbance were acquired using a 405 excitation filter. Throughout the screen, reagent bottles and all liquid lines were made light-tight to minimize reagent degradation. All screening operations were performed on a fully integrated robotic system (Kalypsys, San Diego, CA) containing one RX-130 and two RX-90 anthropomorphic robotic arms (Staubli, Duncan, SC). Library plates were screened starting from the lowest and proceeding to the highest concentration, and a "double-dipping" step of the highest concentration was required to access higher concentrations of compounds. Vehicle-only plates, with DMSO being pin-transferred to the entire column 5-48 compound area, were inserted uniformly at the beginning and the end of each library in order to monitor for and record any shifts in the background, which can be affected by reagent dispensers or loss in enzyme activity overtime. […]
# % is scaled to controls: 0 for no effect and ±100 for the full control effect; potency is read from the fitted curve at half-maximal effect.
SMILES,"activity change, negative = inhibition",Potency
CCn1cc(C(=O)NCc2ccccc2)c(=O)c2cc(S(=O)(=O)N3CCCCC3)ccc21,1.07% (inactive),
COc1ccc(C2C(=O)N(C3CCCCCC3)CC(=O)N2CCc2ccc(Cl)cc2)cc1OC (centres undefined),8.56% (inactive),
CCCCn1c(SCC(=O)N2CCC(C(=O)OCC)CC2)nc2cc(S(N)(=O)=O)ccc21,-11.3% (inactive),
CCN(CC(=O)Nc1ccc(Cl)c(S(=O)(=O)N(C)C)c1)Cc1nc2ccccc2c(=O)[nH]1,,39.8 µM (active)
O=C(NCC#CCSc1nnc(-c2cccc3ccccc23)o1)c1cccs1,,22.4 µM (active)
CSc1nnc(NC(=O)c2nc(S(=O)(=O)Cc3ccc(C)cc3)ncc2Cl)s1,,3.16 µM (active)
O=C(NCc1ccco1)c1sc2cccc(F)c2c1Cl,,39.8 µM (active)
CCCOC(=O)CC1C(=O)NCCN1Cc1ccc(F)cc1 (centres undefined),0% (inactive),
COc1cccc(CNC(=O)Cn2ncn3c(cc4ccccc43)c2=O)c1,1.74% (inactive),
COc1ccc(C2CC(c3cccs3)=NN2c2ccc(F)cc2)cc1OC (centres undefined),,56.2 µM (active)
O=C(Nc1ccc2oc(-c3ccc(O)c(Br)c3)nc2c1)c1cc2ccccc2o1,-0.0022% (inactive),
Cc1ccc(S(=O)(=O)N2CCC(C(=O)N[C@@H](C)C(=O)NCc3ccco3)CC2)cc1,-19.9% (inactive),
Cc1ccc(/C=C/C(=O)OCC(=O)NCc2ccc(Cl)cc2)o1,,25.1 µM (active)
O=C(COc1ccc(Cl)cc1)Nc1ccccc1OCc1cc(=O)n2ccccc2n1,2.3% (inactive),
COc1ccc(OC)c(NC(=O)CN2CCCN(Cc3cc(C)ccc3C)S2(=O)=O)c1,0.344% (inactive),
COc1ccc(Cl)cc1S(=O)(=O)N1CCC(c2ccncc2)CC1,-0.887% (inactive),
COc1ccc2c(c1)C=C(C(=O)NCc1cc(Br)ccc1OC)CO2,-6.94% (inactive),
COCCN1C(=O)C(=O)/C(=C(/O)c2ccc(S(=O)(=O)N3CCOCC3)cc2)C1c1ccc(OC)c(OC)c1 (centres undefined),-3.05% (inactive),
COc1ccc(C(=O)N2CCC(c3nc4ccccc4o3)CC2)cc1,0.203% (inactive),
CCOC(=O)C1(Cc2ccccc2C)CCCN(C(=O)c2ccc(COC)o2)C1 (centres undefined),,15.8 µM (active)
Cc1ccc(C(=O)CC2(O)C(=O)N(CCc3ccccc3)c3ccc(Br)cc32)cc1 (centres undefined),0.876% (inactive),
COc1ccccc1C(=O)NCCn1cc(SCc2ccccc2Cl)c2ccccc21,15.5% (inactive),
COc1cc(OC)c(NC(=O)N2CC3CCCN3c3ccccc32)cc1Cl (centres undefined),-28.7% (inactive),
CCOc1ccccc1NC(=O)NC1CCCCCCC1,-7.77% (inactive),
COC(=O)c1ccc(NC(=O)CSc2n[nH]c(-c3ccccc3)n2)cc1,6.33% (inactive),

SMILES,"activity change, negative = inhibition",Potency
COc1ccc(-c2nc(SCC(=O)N3CCCC3)n[nH]2)cc1,8.14% (inactive),
Cc1ccc(C)c(N2CCN(C(=O)Cc3c(C(=O)O)c(C)cn3C)CC2)c1,-12% (inactive),
Cc1cc(C(=O)OCC(=O)Nc2ccccc2Cl)c(C)o1,-10.9% (inactive),
Cc1ccc(C2CC(c3cccc(C)c3)n3nc(N)nc3N2)cc1 (centres undefined),4.95% (inactive),
CCCC12CN3CC(CCC)(CN(C1)C3c1c[nH]c3ccc(OC)cc13)C2=O (centres undefined),34.3% (inactive),
Cc1cc2cc(CNC(=O)c3cccs3)ccc2[nH]1,,31.6 µM (active)
Cc1nc2c(c(C)nn2-c2ccccc2)c(C)c1CCC(=O)NCCc1ccc(Cl)cc1,2.65% (inactive),
O=C(CSc1nnc(-c2ccc(NS(=O)(=O)c3ccccc3)cc2)o1)NCC1CCCO1 (centres undefined),1.62% (inactive),
Cc1ccc2c(c1)N(C(=O)Nc1ccc(Br)cc1F)CCO2,12.1% (inactive),
COc1ccccc1OCC(=O)Nc1nnc2n1CCS2,5.09% (inactive),
Cn1c(=O)[nH]c(=O)c2c1nc(NCCc1ccccc1)n2Cc1ccc(F)cc1,1.08% (inactive),
CC1(C)CC(=O)C(C=NCCN2CCN(C(=S)Nc3cccc(Cl)c3)CC2)=C(O)C1,-9.3% (inactive),
Cc1ccc(S(=O)(=O)N2CCN(S(=O)(=O)N3CCOCC3)CC2)cc1,0.025% (inactive),
COc1cccc(CNc2nccn(-c3ccc(OC)c(OC)c3)c2=O)c1,10.1% (inactive),
CCN(CC)CCN1C(=O)C(=O)/C(=C(/O)c2ccc(OC)c(OC)c2)C1c1ccccn1 (centres undefined),11.8% (inactive),
O=C1CC(c2ccccc2)C(=O)N1c1cccc(O)c1 (centres undefined),-8.38% (inactive),
Oc1ccc(C2Nc3cccc4cccc(c34)N2)cc1,,14.1 µM (active)
COc1ccccc1-c1nnc(SCC(N)=O)o1,-4.37% (inactive),
Cc1ccccc1C(=O)N(Cc1ccc(N(C)C)cc1)CC1CCCO1 (centres undefined),-4.37% (inactive),
CN(C)CCCN(C(=O)c1ccc(S(=O)(=O)N2CCCc3ccccc32)cc1)c1nc2ccc(F)cc2s1,-19.5% (inactive),
CCOc1cccc(CC(=O)N2CCc3c([nH]c4ccccc34)C2c2ccc(OC)cc2)c1OCC (centres undefined),9.6% (inactive),
CCOc1ccc(NC(=O)Cn2c(=O)n(CCCC(=O)NCc3ccc4c(c3)OCO4)c(=O)c3ccccc32)cc1,-0.638% (inactive),
O=C(O)c1ccc(NC(=O)c2ccc(COc3ccc(Cl)cc3)o2)cc1,-20% (inactive),
CCOc1ccc(CNC(=O)c2cc(-c3ccc(Cl)s3)nc3ccccc23)cc1,-1.13% (inactive),
